Laboratory results: ChEMBL document CHEMBL3988442, “University of Dundee, Small-Polar-MMV Screening Library” (2021)
For some assays here: Measured potencies and affinities stand elsewhere.

Legend:
Parameters in all cases: scale not given: direction of the effect not stated beside the values
[1] = target: Protein translocase subunit SecA (Escherichia coli (strain K12)) (UniProt P10408); assay: Assay to Identify E. coli SecA ATPase Inhibitors; type: functional; details: 30 µM
[2] = target: T1, Ubiquitin-activating enzyme e1, putative (Leishmania donovani (strain BPK282A1)) (UniProt E9BSI1); assay: Leishmania donovani Ubiquitin Activating Enzyme (LdE1); type: functional; details: 30 µM
T1 sequence (whole entry): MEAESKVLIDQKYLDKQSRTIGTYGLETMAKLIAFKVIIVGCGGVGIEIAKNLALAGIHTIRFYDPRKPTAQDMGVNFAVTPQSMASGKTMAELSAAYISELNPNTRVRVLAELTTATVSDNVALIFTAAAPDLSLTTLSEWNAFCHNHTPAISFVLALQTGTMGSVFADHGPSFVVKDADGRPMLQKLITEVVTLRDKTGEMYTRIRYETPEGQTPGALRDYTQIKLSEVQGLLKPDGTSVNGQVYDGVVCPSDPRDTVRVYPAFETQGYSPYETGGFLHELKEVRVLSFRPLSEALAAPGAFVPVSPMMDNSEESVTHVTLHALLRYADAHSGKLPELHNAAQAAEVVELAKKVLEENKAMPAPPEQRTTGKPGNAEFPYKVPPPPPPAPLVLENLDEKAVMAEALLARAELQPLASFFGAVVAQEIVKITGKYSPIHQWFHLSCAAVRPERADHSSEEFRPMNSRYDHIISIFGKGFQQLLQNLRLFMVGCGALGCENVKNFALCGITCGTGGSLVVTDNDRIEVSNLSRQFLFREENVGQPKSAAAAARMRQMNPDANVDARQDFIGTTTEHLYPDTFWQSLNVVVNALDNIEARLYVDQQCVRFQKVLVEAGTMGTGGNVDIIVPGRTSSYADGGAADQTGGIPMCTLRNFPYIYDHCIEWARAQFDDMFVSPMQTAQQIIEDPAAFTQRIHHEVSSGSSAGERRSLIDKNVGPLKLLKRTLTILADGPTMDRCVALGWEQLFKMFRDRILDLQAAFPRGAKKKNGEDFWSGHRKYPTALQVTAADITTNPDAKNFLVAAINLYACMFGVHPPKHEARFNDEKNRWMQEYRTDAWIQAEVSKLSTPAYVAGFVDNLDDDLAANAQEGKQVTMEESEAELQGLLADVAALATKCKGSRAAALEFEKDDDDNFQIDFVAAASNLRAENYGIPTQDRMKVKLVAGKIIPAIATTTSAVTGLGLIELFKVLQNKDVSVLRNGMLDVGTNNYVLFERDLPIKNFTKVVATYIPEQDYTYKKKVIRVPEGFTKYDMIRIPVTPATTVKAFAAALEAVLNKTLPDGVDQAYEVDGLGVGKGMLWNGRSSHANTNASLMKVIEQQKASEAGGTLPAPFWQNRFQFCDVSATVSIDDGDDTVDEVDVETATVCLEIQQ

[3] = target: AMP-activated protein kinase, AMPK (Homo sapiens) (UniProt P54646+O43741+P54619+Q9UGJ0+Q9Y478+Q13131+Q9UGI9); assay: AMP-dependent Kinase enzyme assay. An in vitro enzyme assay that detects ADP turnover that is directly proportional to AMPK activity. This uses naive AMPK that is activated during the assay with MK-8722; type: functional; details: 30 µM
[4] = target: Sialic acid-binding Ig-like lectin 9 (Homo sapiens) (UniProt Q9Y336); assay: Hs-Siglec9 ALPHAscreen SOP 20170721; details: 10 µM
Trypanosoma cruzi = assay: Trypanosoma cruzi phosphomannomutase and mannose-1-phosphate guanylyltransferase assay; type: functional; details: 10 µM
[5] = target: T2, Arginase-2, mitochondrial (Homo sapiens) (UniProt P78540); assay: in vitro enzyme assay to detect the production of urea directly proportional to the activity of Arginase II; type: functional; details: 33.3 µM; also: in the data most compounds retested in dose-response had high values
T2 sequence (whole entry): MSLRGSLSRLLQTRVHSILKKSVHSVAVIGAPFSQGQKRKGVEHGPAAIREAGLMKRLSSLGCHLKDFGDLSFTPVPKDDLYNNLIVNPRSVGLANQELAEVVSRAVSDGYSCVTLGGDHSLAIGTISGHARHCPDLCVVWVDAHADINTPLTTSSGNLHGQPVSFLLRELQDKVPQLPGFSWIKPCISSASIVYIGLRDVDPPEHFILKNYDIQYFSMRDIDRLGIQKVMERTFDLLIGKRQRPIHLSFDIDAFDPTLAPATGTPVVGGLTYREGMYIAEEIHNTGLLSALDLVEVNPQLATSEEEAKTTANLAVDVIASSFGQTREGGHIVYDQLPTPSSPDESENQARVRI

[6] = target: T3, Proteasome subunit beta (Trypanosoma cruzi) (UniProt O96673); assay: Trypanosoma cruzi proteasome chymotrypsin-like activity (TcProtChymo) assay.; also: in the data most compounds retested in dose-response had high values; type: functional; details: 9.37 µM
T3 sequence (whole entry): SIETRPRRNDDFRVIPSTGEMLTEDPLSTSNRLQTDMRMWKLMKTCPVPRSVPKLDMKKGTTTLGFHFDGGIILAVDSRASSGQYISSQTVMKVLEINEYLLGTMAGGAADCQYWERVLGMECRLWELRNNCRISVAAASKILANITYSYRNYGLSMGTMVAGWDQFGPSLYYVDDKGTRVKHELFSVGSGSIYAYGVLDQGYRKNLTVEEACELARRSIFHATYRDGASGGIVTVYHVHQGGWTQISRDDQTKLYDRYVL

Homo sapiens = organism: Homo sapiens; assay: To identify inhibition of the IFN signalling (Jak-Stat) pathway via expression of an eGFP reporter gene under the control of an IFN-stimulated response element (ISRE) containing MxA promoter.; type: functional; details: 30 µM
[7] = target: T4, Tyrosyl-tRNA synthetase, putative (Trypanosoma cruzi (strain CL Brener)) (UniProt Q4DSP6); assay: Trypanosoma cruzi tyrosyl tRNA synthetase (TcYRS) _High Tyrosine SOP; type: functional; details: 30 µM; also: in the data most compounds retested in dose-response had high values
T4 sequence (whole entry): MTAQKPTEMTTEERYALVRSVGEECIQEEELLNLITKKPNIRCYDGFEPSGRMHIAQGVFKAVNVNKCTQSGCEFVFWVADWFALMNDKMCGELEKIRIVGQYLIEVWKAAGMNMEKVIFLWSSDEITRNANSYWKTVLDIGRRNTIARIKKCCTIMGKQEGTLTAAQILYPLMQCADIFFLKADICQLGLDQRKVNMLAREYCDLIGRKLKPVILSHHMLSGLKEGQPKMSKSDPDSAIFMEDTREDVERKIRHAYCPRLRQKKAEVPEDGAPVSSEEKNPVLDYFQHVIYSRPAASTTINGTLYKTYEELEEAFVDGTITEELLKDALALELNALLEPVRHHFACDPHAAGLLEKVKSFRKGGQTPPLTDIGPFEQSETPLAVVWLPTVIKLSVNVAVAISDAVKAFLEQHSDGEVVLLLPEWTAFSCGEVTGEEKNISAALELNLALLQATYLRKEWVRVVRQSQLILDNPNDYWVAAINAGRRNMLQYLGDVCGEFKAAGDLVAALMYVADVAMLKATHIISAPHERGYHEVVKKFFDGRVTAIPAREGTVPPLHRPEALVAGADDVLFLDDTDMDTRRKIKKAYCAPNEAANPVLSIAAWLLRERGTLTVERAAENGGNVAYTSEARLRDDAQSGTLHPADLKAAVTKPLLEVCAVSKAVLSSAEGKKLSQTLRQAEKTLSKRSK

[8] = target: T4, Tyrosyl-tRNA synthetase, putative (Trypanosoma cruzi (strain CL Brener)); assay: Trypanosoma cruzi tyrosyl tRNA synthetase (TcYRS) SOP; type: functional; details: 30 µM
[9] = target: Chromo domain-containing protein 1 (Saccharomyces cerevisiae (strain ATCC 204508 / S288c) (Baker's yeast)) (UniProt P32657); assay: ScCHD-1 Enzyme Inhibition Assay; type: functional; details: 30 µM; also: in the data most compounds retested in dose-response had high values
Chain of Chromo domain-containing protein 1 (Saccharomyces cerevisiae (strain ATCC 204508 / S288c) (Baker's yeast)) (P32657 whole entry, the tested form may be a part): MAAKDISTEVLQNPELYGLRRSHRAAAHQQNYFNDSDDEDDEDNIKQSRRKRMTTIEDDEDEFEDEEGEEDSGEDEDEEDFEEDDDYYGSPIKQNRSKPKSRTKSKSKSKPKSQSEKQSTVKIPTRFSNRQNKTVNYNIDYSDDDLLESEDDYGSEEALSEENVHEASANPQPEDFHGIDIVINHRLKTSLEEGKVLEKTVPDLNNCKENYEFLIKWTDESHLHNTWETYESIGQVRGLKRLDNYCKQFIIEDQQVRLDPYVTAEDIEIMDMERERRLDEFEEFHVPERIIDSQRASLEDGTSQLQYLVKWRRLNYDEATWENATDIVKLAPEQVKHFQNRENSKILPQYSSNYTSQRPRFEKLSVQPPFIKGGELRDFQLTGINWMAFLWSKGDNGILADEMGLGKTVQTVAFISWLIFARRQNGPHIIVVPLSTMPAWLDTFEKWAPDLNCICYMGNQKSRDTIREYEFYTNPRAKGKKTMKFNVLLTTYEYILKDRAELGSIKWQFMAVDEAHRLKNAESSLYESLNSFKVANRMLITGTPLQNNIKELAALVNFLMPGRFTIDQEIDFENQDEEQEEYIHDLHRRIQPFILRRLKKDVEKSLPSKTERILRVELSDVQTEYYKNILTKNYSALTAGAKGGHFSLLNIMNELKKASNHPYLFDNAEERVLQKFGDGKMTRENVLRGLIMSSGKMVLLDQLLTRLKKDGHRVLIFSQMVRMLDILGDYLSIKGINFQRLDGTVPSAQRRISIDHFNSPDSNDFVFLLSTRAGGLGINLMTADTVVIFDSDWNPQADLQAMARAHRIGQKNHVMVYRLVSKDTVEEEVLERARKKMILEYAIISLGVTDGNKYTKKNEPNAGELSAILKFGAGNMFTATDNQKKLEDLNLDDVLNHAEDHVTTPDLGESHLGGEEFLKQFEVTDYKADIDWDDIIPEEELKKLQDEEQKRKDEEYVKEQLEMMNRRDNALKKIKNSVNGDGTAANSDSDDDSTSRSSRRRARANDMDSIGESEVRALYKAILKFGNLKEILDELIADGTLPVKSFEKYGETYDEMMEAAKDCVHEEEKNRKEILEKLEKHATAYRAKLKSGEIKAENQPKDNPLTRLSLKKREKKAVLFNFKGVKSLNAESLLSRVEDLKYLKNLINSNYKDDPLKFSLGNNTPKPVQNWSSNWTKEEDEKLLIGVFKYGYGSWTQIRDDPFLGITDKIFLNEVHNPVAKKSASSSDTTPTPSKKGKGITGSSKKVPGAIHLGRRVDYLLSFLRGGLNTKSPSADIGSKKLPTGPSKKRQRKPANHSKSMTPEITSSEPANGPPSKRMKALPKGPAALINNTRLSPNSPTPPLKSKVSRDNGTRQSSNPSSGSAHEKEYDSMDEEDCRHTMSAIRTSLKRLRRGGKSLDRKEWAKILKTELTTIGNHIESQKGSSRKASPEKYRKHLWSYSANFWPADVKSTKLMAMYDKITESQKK

Chain of Sialic acid-binding Ig-like lectin 9 (Homo sapiens) (Q9Y336 whole entry): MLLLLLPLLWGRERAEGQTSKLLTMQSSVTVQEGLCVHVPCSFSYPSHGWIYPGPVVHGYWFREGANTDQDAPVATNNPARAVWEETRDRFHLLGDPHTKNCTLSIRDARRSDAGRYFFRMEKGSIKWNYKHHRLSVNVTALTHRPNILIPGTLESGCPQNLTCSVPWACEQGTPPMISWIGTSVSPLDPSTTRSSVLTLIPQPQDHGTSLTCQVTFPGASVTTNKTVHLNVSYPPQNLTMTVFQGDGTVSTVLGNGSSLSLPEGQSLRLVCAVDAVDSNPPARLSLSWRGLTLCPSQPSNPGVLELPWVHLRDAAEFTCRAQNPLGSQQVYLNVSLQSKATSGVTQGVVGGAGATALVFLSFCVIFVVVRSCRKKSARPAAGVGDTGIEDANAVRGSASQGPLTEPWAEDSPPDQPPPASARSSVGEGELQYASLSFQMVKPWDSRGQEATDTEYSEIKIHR
Chain of Protein translocase subunit SecA (Escherichia coli (strain K12)) (P10408 whole entry): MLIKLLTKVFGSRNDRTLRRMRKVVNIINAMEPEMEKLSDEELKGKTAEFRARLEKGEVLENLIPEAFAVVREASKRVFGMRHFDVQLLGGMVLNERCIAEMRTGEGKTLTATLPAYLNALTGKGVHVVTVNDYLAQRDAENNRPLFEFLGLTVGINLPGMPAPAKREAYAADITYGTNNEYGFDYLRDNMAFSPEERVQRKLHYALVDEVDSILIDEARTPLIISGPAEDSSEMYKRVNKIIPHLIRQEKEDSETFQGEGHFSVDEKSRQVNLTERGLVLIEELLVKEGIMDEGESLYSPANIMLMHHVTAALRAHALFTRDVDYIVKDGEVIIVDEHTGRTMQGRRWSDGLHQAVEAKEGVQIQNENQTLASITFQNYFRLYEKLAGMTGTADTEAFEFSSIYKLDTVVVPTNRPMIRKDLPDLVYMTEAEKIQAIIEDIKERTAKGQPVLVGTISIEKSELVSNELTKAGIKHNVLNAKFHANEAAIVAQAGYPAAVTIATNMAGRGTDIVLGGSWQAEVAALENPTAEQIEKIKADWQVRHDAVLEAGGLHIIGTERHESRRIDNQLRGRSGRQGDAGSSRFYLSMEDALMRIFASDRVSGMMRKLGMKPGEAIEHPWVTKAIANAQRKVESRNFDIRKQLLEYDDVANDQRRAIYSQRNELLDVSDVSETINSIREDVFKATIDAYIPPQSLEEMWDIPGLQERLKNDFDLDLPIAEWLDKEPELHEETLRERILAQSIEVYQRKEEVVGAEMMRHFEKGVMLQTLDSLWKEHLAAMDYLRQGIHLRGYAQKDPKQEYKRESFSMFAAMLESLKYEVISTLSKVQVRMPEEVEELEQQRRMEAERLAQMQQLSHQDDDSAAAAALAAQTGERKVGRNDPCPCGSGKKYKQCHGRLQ

| SMILES | Percent Effect [1] [%] | Percent Effect [2] [%] | Percent Effect [3] [%] | Percent Effect [4] [%] | Percent Effect (Trypanosoma cruzi) [%] | Percent Effect [5] [%] | Percent Effect [6] [%] | Percent Effect (Homo sapiens) [%] | Percent Effect [7] [%] | Percent Effect [8] [%] | Percent Effect [9] [%] |
| --- | --- | --- | --- | --- | --- | --- | --- | --- | --- | --- | --- |
| CCN(CC(=O)NC(C)C)S(=O)(=O)N1CCC(C)C1 (stereo not given) | -2.1 | 0 | -2.33 | -4.69 | 2.05 | 1.24 | 5.24 | -14.3 | 1.07 | 6.17 | -6.4 |
| Cn1cc(-c2cnc(N3CCOCC3)nc2)cc1C(=O)NCCO | -0.798 | 5.33 | 1.84 | -0.344 | -8.86 | 5.83 | 8.37 | -3.42 | 0 | 6.41 | -7.59 |
| Cc1nc(CN2CCOC(c3nc(C(C)C)n[nH]3)C2)oc1C (stereo not given) | -1.29 | 5.06 | 3.22 | 7.38 | 2.74 | 2.66 | 1.72 | -4.74 | 3.45 | 8.86 | -3.77 |
| CN(Cc1cccc(F)c1)C(=O)CN1CCCC1CCc1ccccc1 (stereo not given) | -3.56 | -7.79 | 2.67 | 4.42 | 3.44 | -1.38 | 2 | -5.85 | 1.07 | -3.7 | 113 |
| CCOc1nnc(CN(C)C2CCCN(c3cccnn3)C2)s1 (stereo not given) | -2.38 | 10.5 | -2.62 | -6.38 | 7.5 | -11.8 | 17.9 | -12.4 | 7.45 | 18.2 | -4.02 |
| CCOc1ccccc1C(CC(=O)Nc1nc(C)cs1)NC(C)=O (stereo not given) | -1.09 | 5.26 | -0.999 | 0.981 | -2.63 | 4.21 | 6.85 | 10.1 | 3.43 | 9.76 | -5.47 |
| CC(CNC(=O)c1ccc(Cl)cc1I)N1CCCC1 (stereo not given) | -0.489 | -2.7 | -6.38 | -1.77 | 7.53 | -2.38 | 27.4 | -7.67 | 6.88 | 12.2 | 51.2 |
| COc1ccc(CN2CCC3(CC(=O)N(c4cncnc4)C3)C2)cc1 (stereo not given) | -1.48 | 16.2 | 5.08 | -9.74 | -3.81 | -7.33 | 12.9 | 5.2 | 1.08 | 7.69 | -3.32 |
| Cc1cnn(CC2CN(c3ncnc4ccsc34)CCO2)c1 (stereo not given) | -2.74 | 2.7 | 4.84 | -10 | 6.05 | -2.5 | 19.7 | 75.7 | 11.9 | 15.8 | -0.587 |
| CCn1nccc1CNC(=O)NC1CCCCC1 | -3.38 | 7.79 | 7.6 | -2.52 | -7.18 | 0 | 9.98 | 12 | 1.07 | 3.7 | -2.19 |
